According to PubChem BioAssay AID2391 (Southern Research Specialized Biocontainment Screening …, 2010):
Hit rate of the full screen: of about 310,000 compounds, about 410 (0.13%) were called active. Inconclusive results (about 2%) are left out. How the calls were made is not given here. These entries were drawn from the full list. Potency and affinity values are given separately.

Assay: inhibition of RSV-induced cytopathic effect – HEp-2 cells, primary 10 µM value included (AID 2391)
Settings: at 10 µM, stronger effect = higher value

CPE inhibition, inactive:
CCOCCOC(=O)C1=C(C)Nc2ccc(C)cc2S1 2.03%
CN(C(=O)COC(=O)c1cc(S(=O)(=O)N2CCOCC2)ccc1Cl)C1CCS(=O)(=O)C1 (centres undefined) -1.51%
CCn1nnnc1-c1ccc(OC)c(S(=O)(=O)Nc2ccc(C(=O)OC)cc2)c1 1.29%
Cc1ccc(CC(=O)NCC2CCCCC2)cc1 0.51%
Cc1ccsc1CNC1C2CC3CC(C2)CC1C3 (centres undefined) -1.39%
CC(C)c1ccc(/C=C(\NC(=O)c2ccccc2)C(=O)NCCCN2CCOCC2)cc1 0.11%
Cc1ccc(C(=O)N/C(=C\c2ccc(Cl)cc2)C(=O)NCCN2CCOCC2)cc1 0.95%
Cc1ccc(C(=O)N/C(=C\c2ccc(Cl)cc2)C(=O)NCCCN2CCOCC2)cc1 2.02%
CC(C)c1ccc(/C=C(\NC(=O)c2ccccc2)C(=O)NCCN2CCOCC2)cc1 0.84%
N#C/C(=C\c1ccc(OCc2ccc(C(=O)O)cc2)cc1)C(=O)NCc1ccccc1 1.49%
CCOc1ncccc1C(=O)N(C)CC(=O)Nc1ccccc1SC 1.11%
Clc1ccc(Sc2cc(Cl)c(-c3ccccc3)nn2)cc1 4.99%
O=C(C1=COCCO1)N1CCN(S(=O)(=O)c2cccc(F)c2)CC1 1.49%
Cc1cc2c(cc1S(=O)(=O)Nc1cccc(C)c1C)n(C)c(=O)c(=O)n2C -1.46%
CN(C)S(=O)(=O)c1cccc(NC(=O)COC(=O)CCC(=O)c2cccs2)c1 -1.26%
Cc1ccc(S(=O)(=O)NNC(=O)Nc2ccc(C)c(C)c2)c(C)c1 1.56%
COc1cccc(CN2C(=O)C3CCCN3c3ccc(S(=O)(=O)N4CCOCC4)cc32)c1 (centres undefined) 15.8%
COc1ccc(CCNC(=O)c2ccc([N+](=O)[O-])cc2)cc1 0.4%
COc1ccc(CCNC(=O)c2ccc(-c3ccc([N+](=O)[O-])cc3)o2)cc1OC 3.03%
COC(=O)c1ccccc1OC(=O)c1cc2ccccc2oc1=O -0.19%
Nc1nc(SCC(=O)c2ccc(F)cc2)n[nH]1 0.71%
O=C(CNc1cccc(C(F)(F)F)c1)N/N=C/c1ccccc1C(=O)O 1.07%
O=C(CNc1ccccc1)N/N=C/c1cn(-c2ccccc2)nc1-c1ccccc1 6.81%
CCOC(=O)N1CCN(C(=O)COc2ccc3c(c2)C(=O)CC(C)(C)O3)CC1 1.7%
COc1ccc(C(C(=O)NC2CCCC2)N(C(=O)c2snc(C(N)=O)c2N)c2ccccc2OC)cc1OC (centres undefined) 17.8%
COc1ccc(C(C(=O)NC2CCCC2)N(C(=O)c2snc(C(N)=O)c2N)C2CCCC2)cc1OC (centres undefined) 3.34%
COc1cc(C(C(=O)NC2CCCC2)N(C(=O)c2snc(C(N)=O)c2N)c2ccccc2)cc(OC)c1OC (centres undefined) 1.74%
Cc1ccc(N(C(=O)c2snc(C(N)=O)c2N)C(C(=O)NC2CCCC2)c2ccncc2)cc1 (centres undefined) 0.36%
Cc1ccc(C(CCN(Cc2ccccc2)C(=O)c2ccco2)c2ccco2)cc1 (centres undefined) 6.53%
Cc1cccc(CSc2nc3sc(C)c(C)c3c(=O)n2Cc2ccco2)c1 13.2%
Cc1ccc(-n2c(SCC(=O)Nc3cccc(S(N)(=O)=O)c3)nc3ccccc32)cc1 1.64%
COc1ccc(-n2c(SC(C)C(=O)Nc3ncc(Cl)cc3Cl)nc3ccccc32)cc1 (centres undefined) 15.9%
COCCn1c(SCC(=O)Nc2ccc(Cl)cn2)nc2ccccc21 -1.02%
COc1ccc(-n2c(SCC(=O)Nc3ncc(Cl)cc3Cl)nc3ccccc32)cc1 18.7%
O=C(CSc1nnc2ccccn12)Nc1ncc(Cl)cc1Cl 4.23%
Cc1cc(SCC(=O)Nc2ncc(Cl)cc2Cl)nc2ccccc12 5.54%
CC(=O)N[C@@H](Cc1ccc(O)cc1)CN1C(N)=NC[C@@H]1CC(C)C -0.28%
O=C(COc1cccc2c1CCNC2=O)Nc1cccc(C(F)(F)F)c1 1.19%
C/C(=N/OC(=O)C1CC12CCC2)c1ccc(Br)cc1 (centres undefined) 2.98%
CCOC(=O)C1CCN(C(=O)CC(C)S(=O)(=O)c2ccc3c(c2)NC(=O)CO3)CC1 (centres undefined) 7%
CCOc1ccc(S(=O)(=O)Nc2ccc(F)cc2)c(C)c1C 6.57%
Cc1cccc(C)c1OCc1cc(C(=O)N2CCN(C3CCCC3)CC2)no1 0.09%
O=C(Oc1ccc(-c2nnco2)cc1)N1CCCCC1 2.35%
CCCNc1c(F)c(F)c2c(C)c3ccccc3nc2c1F -1.87%
OCCNc1c2ccccc2nc2c(F)c(F)c(F)c(F)c12 -1.66%
CCOc1ccc(C2=C/C(=C/c3cccnc3)C(=O)O2)cc1 1.93%
COc1ccc(OC)c(CCNC(=O)CN2C(=O)CCSc3ccccc32)c1 -3.24%
Cc1ccc2[nH]c(-c3cccc(F)c3)cc(=O)c2c1 -0.29%
Cc1ccc2nc(-c3cccc(N)c3)[nH]c2c1 2.27%
Cc1cccc(-c2nc(CS(=O)CC(=O)NCCc3ccccc3)c(C)o2)c1 (centres undefined) 0.05%
COCc1[nH]nc2c1C1(C(=O)N(C)c3ccccc31)C(C#N)=C(N)O2 (centres undefined) 2.9%
O=C1c2ccccc2C(=O)N1CCc1csc(-c2ccc(F)cc2)n1 2.17%
O=C1c2ccccc2C(=O)N1CCc1csc(-c2ccccc2)n1 3.44%
CCSc1nc(O)cc(=O)n1-c1ccc(OC)cc1 -0.46%
CC(NC(=O)c1nn(C)c(=O)c2ccccc12)c1ccc(F)cc1 (centres undefined) 1.39%
O=C(/C=C/c1ccco1)Nc1sc2c(c1C(=O)O)CCC2 3.96%
O=C(O)CCC(=O)Nc1sc2c(c1C(=O)NCc1ccccc1)CCCC2 1.43%
O=C(/C=C/c1cccs1)Nc1sc2c(c1C(=O)O)CCCC2 16.6%
O=C(Nc1sc2c(c1C(=O)O)CCCCC2)c1ccccc1 2.56%
